Six compounds from PubChem BioAssay (Tox21) can be followed below.

A number with no mark means an inactive call. Results filed as inconclusive are left out. Activity calls are given as the source filed them. Unless noted, calls follow the shape of the full dose curve.

Assay [1] is described as follows: Nuclear factor erythroid 2-related factor 2/antioxidant responsive element (Nrf2/ARE) small molecule agonists: luciferase reporter gene qHTS assay in human keratinocytes (AID 1919969). Also: nearly all actives have a fitted effect of over 35% in size. Also: potency is read from the fitted curve at half-maximal effect. Background: Reporter assays use an easily measured gene product as a stand-in for the process of interest.
The target in assay [2] is Gonadotropin-releasing hormone receptor (Homo sapiens) (UniProt P30968). Briefly: Human gonadotropin-releasing hormone receptor (GnRHR) small molecule agonists, calcium flux assay in GnRHR-HEK293 cells (AID 1920063). Also: nearly all actives have a fitted effect of over 35% in size. The method, boiled down: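 Intracellular calcium rise is the read-out: engineered human GnRHR HEK293 cells, dye-loaded, are exposed to DMSO-dissolved compounds and fluorescence at Ex/Em 480/540 is tracked for 3 min.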
Gonadotropin-releasing hormone receptor (Homo sapiens), sequence (P30968 whole entry, looked up): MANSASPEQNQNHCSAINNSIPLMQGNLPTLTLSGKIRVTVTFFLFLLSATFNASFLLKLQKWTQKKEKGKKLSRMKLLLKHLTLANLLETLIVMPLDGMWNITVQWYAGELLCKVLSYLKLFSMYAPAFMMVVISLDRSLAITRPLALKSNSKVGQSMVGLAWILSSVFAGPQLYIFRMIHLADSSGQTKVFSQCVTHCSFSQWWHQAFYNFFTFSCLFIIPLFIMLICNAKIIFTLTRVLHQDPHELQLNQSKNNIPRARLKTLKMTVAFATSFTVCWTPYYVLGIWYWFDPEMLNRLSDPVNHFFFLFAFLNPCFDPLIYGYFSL
(In general: A change in cytosolic calcium serves as a functional read-out for many receptors and channels.)

The target of assay [3] is KiSS-1 receptor (Homo sapiens) (UniProt Q969F8). Kind of assay: Human kisspeptin (KISS1R) small molecule agonists, calcium flux assay in KISS1R-HEK293 cells (AID 1920064; active = well fitted activation curve with a large enough effect in the repeat runs). The method, boiled down: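 Concentration-response testing used 15 concentrations in triplicate on human KISS1R-expressing HEK293 cells. Calcium-dependent fluorescence (Ex/Em 480/540) was followed kinetically for 3 min after compound transfer.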
KiSS-1 receptor (Homo sapiens), sequence (Q969F8 whole entry, looked up): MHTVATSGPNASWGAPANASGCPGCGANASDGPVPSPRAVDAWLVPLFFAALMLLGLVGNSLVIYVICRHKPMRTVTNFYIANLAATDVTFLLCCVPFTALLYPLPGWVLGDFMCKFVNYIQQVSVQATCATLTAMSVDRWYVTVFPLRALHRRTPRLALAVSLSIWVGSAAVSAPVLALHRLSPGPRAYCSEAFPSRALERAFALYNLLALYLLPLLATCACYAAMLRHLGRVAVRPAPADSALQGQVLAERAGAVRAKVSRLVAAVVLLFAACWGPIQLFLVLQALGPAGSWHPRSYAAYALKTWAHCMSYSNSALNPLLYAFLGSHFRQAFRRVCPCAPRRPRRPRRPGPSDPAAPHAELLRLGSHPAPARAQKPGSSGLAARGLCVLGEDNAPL

Assay [4] is described as follows: G protein-coupled receptor (GPCR) small molecule agonists, calcium flux assay: HEK293 wild type cell line counter screen (AID 1920065). The method, boiled down:
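Fluorescence intensity signals activation. After overnight (18 h) culture and a 1 h calcium dye load at 37 C, compounds are added by pin tool and the plate read at 480/540 nm for 3 min in 1 s steps.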

Assay [5] can be described thus: p53 small molecule agonists, cell-based qHTS assay with human liver microsomes (AID 1963577).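 Also: p53 response element beta-lactamase reporter cells with liver microsomes plus NADPH.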 In outline: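 HLM-supplemented p53RE-bla reporter assay: 16 h compound exposure at 37 C, microsomes and NADPH each 0.5 mg/mL final, read by fluorescence intensity.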
On the technique in general: In qHTS, concentration-response curves come from the screen itself.

The nature of assay [6]: p53 small molecule agonists, cell-based qHTS assay with rat liver microsomes (AID 1963578). In outline:
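Quantitative HTS of the Tox21 10K library: p53RE-bla cells, rat liver microsomes plus NADPH at 0.5 mg/mL final each, 16 h at 37 C, beta-lactamase fluorescence detection.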

Assay [7] can be described thus: p53 small molecule agonists, cell-based qHTS assay with human liver microsomes: qHTS cell viability counter screen (AID 1963579). Also: nearly all actives have a fitted effect of over 45% in size. The method, boiled down:
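Viability of p53RE-bla cells is measured as CellTiter-Glo luminescence following a 16 h, 37 C incubation with compound, liver microsomes from human donors and NADPH.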

Assay [8] in a line: p53 small molecule agonists, cell-based qHTS assay with rat liver microsomes: qHTS cell viability counter screen (AID 1963580). Also: nearly all actives have a fitted effect of over 45% in size. In outline:
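Luminescent ATP readout (CellTiter-Glo, 30 min at room temperature) reports viability of p53RE-bla HCT-116 cells after 16 h at 37 C with test compounds under metabolic activation by rat liver microsomes and NADPH at 0.5 mg/mL final each.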

A short description of assay [9]: p53 small molecule agonists, cell-based qHTS assay: qHTS cell viability counter screen (AID 1963581). Also: nearly all actives have a fitted effect of over 45% in size. The method, boiled down: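 Luminescence from CellTiter-Glo, reflecting ATP content, serves as the cytotoxicity measure; it is taken after the 2 h reporter substrate step in HCT-116 p53RE-bla cells dosed for 16 h at 37 C.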
Assay [10] can be described thus: p53 small molecule agonists, cell-based qHTS assay (AID 1963582; active = well fitted activation curve with a large enough effect in the signal ratio in the repeat runs, not every such curve was filed as active; the % refers to the signal ratio). The method, boiled down: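 After plating, p53RE-bla cells sat 5 h in the incubator; compounds or DMSO vehicle were pinned in; a 16 h incubation at 37 C followed; FRET substrate was added and, 2 h later at RT, fluorescence was measured.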
Assay [11] addresses 5-hydroxytryptamine receptor 2A (Homo sapiens) (UniProt P28223). Kind of assay: 5-hydroxytryptamine receptor 2A (HTR2A) small molecule antagonists, cell-based qHTS assay (AID 1963586). Also: nearly all actives have a fitted effect of over 45% in size. In outline:
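CHO cells stably expressing human HTR2A were plated for 18 h at 37 C, then loaded with calcium dye for 1 h. Compounds were preincubated 5 min at room temperature before DOI (4 nM solution) was added. Kinetic fluorescence was read for 3 min.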

The target of assay [12] is Muscarinic acetylcholine receptor M1 (Homo sapiens) (UniProt P11229). Kind of assay: Cholinergic receptor muscarinic 1 (CHRM1) small molecule antagonists, cell-based qHTS assay (AID 1963588). Also: nearly all actives have a fitted effect of over 40% in size. In outline: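 Compounds were tested at 15 concentrations in three independent runs. Dye-loaded CHRM1-CHO cells were exposed 5 min at room temperature before stimulation by acetylcholine added at 50nM. Intracellular calcium was read kinetically on FDSS for 3 min.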
Muscarinic acetylcholine receptor M1 (Homo sapiens), sequence (P11229 whole entry, looked up): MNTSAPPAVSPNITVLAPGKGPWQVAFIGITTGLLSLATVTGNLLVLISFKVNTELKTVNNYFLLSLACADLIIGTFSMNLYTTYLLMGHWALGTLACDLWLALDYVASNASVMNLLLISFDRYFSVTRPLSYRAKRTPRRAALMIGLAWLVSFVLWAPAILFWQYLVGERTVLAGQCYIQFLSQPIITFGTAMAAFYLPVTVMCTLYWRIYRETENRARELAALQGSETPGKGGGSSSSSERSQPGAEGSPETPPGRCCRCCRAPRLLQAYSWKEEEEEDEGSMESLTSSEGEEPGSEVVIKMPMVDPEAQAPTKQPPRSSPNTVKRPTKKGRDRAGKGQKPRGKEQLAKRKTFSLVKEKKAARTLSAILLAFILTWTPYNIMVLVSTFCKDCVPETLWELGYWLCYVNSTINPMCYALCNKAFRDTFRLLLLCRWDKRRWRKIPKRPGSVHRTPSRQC

Assay [13] shares this target. Briefly: Cholinergic receptor muscarinic 1 (CHRM1) small molecule agonists, cell-based qHTS assay (AID 1963589). Also: nearly all actives have a fitted effect of over 35% in size. In outline:
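Fluorescent calcium dye reports M1 activation in stably transfected CHO cells. Compounds, 15 concentrations, added after 1 h dye loading at 37 C; kinetic reading at 1 sec intervals.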

A short description of assay [14]: cAMP Responsive Elements (CRE) small molecule agonists, cell-based qHTS assay (AID 1963590). The method, boiled down:
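Compound exposure lasted 3 h at 37 C/5% CO2 in CRE-bla HEK 293T cells grown in assay medium with 10% dialyzed FBS and 25 mM HEPES. Reporter signal came from LiveBLAzer B/G FRET substrate, 2 h, room temperature.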

A short description of assay [15]: cAMP Responsive Elements (CRE) small molecule antagonists, cell-based qHTS assay (AID 1963591; active = well fitted inhibition curve with a large enough effect in the signal ratio in the repeat runs, not every such curve was filed as active; the % refers to the signal ratio). In outline: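 Stimulation used NKH477 at a final 0.25 uM for 3 h in compound-treated CRE-bla HEK293T cells, seeded 18 h beforehand. Reporter activity was measured with LiveBLAzer B/G FRET substrate after 2 h at room temperature.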
Assay [16] deals with Beta-2 adrenergic receptor (Homo sapiens) (UniProt P07550). Kind of assay: Adrenergic beta2 receptor (ADRB2) small molecule antagonists, cell-based qHTS assay (AID 1963592). Also: nearly all actives have a fitted effect of over 50% in size. Also: potency is read from the fitted curve at half-maximal effect. In outline:
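Assay format: CHO-ADRB2 cells, 18-20hr seeding at 37C/5% CO2, then compound plus 1nM isoproterenol agonist mix for 0.5hr RT. Homogeneous time-resolved fluorescence cAMP detection after 1hr, expressed as 665/615 nm ratio.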

The target of assay [17] is D(2) dopamine receptor (Homo sapiens) (UniProt P14416). Briefly: Dopamine D2 receptor (DRD2) small molecule agonists, cell-based qHTS assay (AID 1963594). Also: nearly all actives have a fitted effect of over 35% in size. The method, boiled down:
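HEK293 cells stably expressing DRD2 were cultured 24 h at 37 C, then given Ro20-1724 (0.1 mM final) and compounds for 10 min at room temperature. NKH477 (200nM) was then added for 30 min. cAMP was read by HTRF.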

Assay [18] has the same target. Briefly: Dopamine D2 receptor (DRD2) small molecule antagonists, cell-based qHTS assay (AID 1963595; active = well fitted inhibition curve with a large enough effect in the signal ratio in the repeat runs, with a control signal flat; the % refers to the signal ratio). The method, boiled down:
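Readout: HTRF cAMP, cAMP-d2 competing with cellular cAMP for anti-cAMP cryptate, read after 1 h. Cells: DRD2-HEK293. Conditions: 0.1 mM Ro20-1724, 12 nM quinpirole, 200 nM NKH477, 30 min RT.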

Assay [19] concerns the target 5-hydroxytryptamine receptor 2A (Homo sapiens) (UniProt P28223). Briefly: 5-hydroxytryptamine receptor 2A (HTR2A) small molecule agonists, cell-based qHTS assay (AID 1963587). Also: nearly all actives have a fitted effect of over 30% in size. In outline: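 HTR2A-CHO cells, plated 18 h at 37 C/5% CO2, dye-loaded 1 h at 37 C; compounds in DMSO added by pin tool (agonist mode). Intracellular calcium flux read as kinetic fluorescence on FDSS over 2 min at 1 s intervals.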

For assay [20], the target named is Beta-2 adrenergic receptor (Homo sapiens) (UniProt P07550). Briefly: Adrenergic beta2 receptor (ADRB2) small molecule agonists, cell-based qHTS assay (AID 1963593).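 Also: CHO cells stably overexpressing human ADRB2.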 The method, boiled down:
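CHO cells stably over-expressing ADRB2 were plated overnight at 37C, then dosed with compounds plus a stimulation mix containing 100uM IBMX and 25uM Ro-20-1724 for 0.5hr at room temperature. cAMP was measured by HTRF competition, 1hr.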

D(2) dopamine receptor (Homo sapiens), sequence (P14416 whole entry, looked up): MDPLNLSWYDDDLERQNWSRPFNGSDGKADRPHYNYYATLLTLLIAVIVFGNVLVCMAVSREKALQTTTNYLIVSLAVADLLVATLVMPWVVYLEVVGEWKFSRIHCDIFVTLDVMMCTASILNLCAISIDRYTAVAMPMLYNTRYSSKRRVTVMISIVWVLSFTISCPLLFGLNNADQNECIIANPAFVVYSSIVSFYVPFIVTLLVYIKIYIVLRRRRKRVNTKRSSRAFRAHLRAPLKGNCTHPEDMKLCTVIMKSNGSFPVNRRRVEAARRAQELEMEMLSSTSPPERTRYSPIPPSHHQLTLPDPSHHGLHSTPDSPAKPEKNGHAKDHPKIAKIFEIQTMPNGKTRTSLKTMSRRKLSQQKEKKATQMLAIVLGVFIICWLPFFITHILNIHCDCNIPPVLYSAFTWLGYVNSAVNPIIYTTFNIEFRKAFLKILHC
5-hydroxytryptamine receptor 2A (Homo sapiens), sequence (P28223 whole entry, looked up): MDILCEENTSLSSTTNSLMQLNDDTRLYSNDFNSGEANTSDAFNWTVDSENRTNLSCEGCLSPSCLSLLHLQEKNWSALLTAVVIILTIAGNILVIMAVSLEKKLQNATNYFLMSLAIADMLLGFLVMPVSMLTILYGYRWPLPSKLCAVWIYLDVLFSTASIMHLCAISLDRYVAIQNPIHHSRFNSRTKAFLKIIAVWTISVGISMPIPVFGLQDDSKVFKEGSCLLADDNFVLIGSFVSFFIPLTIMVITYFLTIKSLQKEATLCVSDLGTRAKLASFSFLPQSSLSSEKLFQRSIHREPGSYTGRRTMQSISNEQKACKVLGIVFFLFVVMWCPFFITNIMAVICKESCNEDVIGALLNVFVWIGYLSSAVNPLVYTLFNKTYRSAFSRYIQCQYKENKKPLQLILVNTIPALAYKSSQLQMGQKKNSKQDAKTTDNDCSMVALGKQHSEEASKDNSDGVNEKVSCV
Beta-2 adrenergic receptor (Homo sapiens), sequence (P07550 whole entry, looked up): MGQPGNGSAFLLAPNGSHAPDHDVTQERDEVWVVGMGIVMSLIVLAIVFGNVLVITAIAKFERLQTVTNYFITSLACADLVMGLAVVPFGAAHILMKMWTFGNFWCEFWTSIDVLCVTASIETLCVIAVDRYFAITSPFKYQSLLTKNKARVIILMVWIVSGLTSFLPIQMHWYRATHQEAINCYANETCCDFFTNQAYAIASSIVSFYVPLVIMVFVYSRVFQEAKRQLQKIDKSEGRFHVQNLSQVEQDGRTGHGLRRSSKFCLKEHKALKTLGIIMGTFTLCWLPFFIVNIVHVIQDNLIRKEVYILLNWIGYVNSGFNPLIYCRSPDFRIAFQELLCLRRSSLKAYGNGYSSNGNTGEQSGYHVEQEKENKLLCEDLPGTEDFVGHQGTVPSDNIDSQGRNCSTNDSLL

Take `CCC(C)(CCCC(C)C)OC(C)=O` (stereo unspecified): the Potency result in assay [1], in assay [2], in assay [5], in [6], in [7] and in assay [8] was “inactive” each time. Also, the Potency entry in [9], in assay [10], in assay [11], in assay [12], in [13] and in [14] was “inactive” in each case. Moreover, the Potency entry in [15], in [16], in assay [17] and in [18] was “inactive” in each case. The result in [3] and in assay [4] was inactive.

Turning to `CC(C)(C)NCC(O)COc1ccc(NC(=O)NC2CCCCC2)cc1` (stereo unspecified), the Potency result in assay [1], in [2], in [5], in assay [6], in assay [7] and in assay [8] was “inactive” in each case. Also, the Potency entry in [9], in assay [10], in [11], in assay [19], in assay [13] and in assay [14] was “inactive” in each case. Further, the Potency result in assay [15] and in assay [18] was “inactive” each time. For the same compound, the result in assay [3] and in assay [4] was inactive. Further, in assay [16], the Potency is 4.73 µM (active).

With `C=CC(C)(C)O`, the Potency result in [1], in assay [2], in assay [5], in assay [6], in assay [7] and in assay [8] was “inactive” throughout. In addition, the Potency entry in assay [9], in assay [10], in assay [11], in assay [19], in assay [12] and in assay [13] was “inactive” throughout. The Potency result in [14], in assay [17] and in [18] was “inactive” each time. Also, the outcome in [3] and in assay [4] was inactive.

In the case of `O=c1[nH]cnc2nc[nH]c12`, the Potency result in assay [1], in assay [2], in assay [5], in [6], in assay [7] and in assay [8] was “inactive” in each case. The Potency entry in assay [9], in [10], in assay [11], in assay [19], in assay [13] and in assay [14] was “inactive” in each case. The Potency entry in assay [15], in assay [16] and in assay [18] was “inactive” each time. For the same compound, the result in assay [3] and in assay [4] was inactive.

As to `CC(C)c1ccc(C#N)cc1`, the Potency entry in assay [1], in assay [2], in assay [5], in assay [6], in assay [7] and in assay [8] was “inactive” in each case. Further, the Potency result in assay [9], in [10], in [11], in assay [19], in [13] and in [14] was “inactive” in each case. For the same compound, the Potency result in assay [15], in assay [16], in assay [20], in assay [17] and in assay [18] was “inactive” in each case. The result in assay [3] and in assay [4] was inactive.

Turning to `C=C(C)C(=O)OCCOCC`, in [1], the Potency was 54.7 µM (active). Further, the Potency result in [2], in [5], in assay [6], in [7], in assay [8] and in assay [9] was “inactive” in each case. For the same compound, the Potency entry in assay [10], in assay [11], in assay [19], in assay [12], in assay [13] and in assay [15] was “inactive” each time. Besides, the Potency entry in assay [16], in assay [17] and in assay [18] was “inactive” throughout. For the same compound, the outcome in assay [3] and in assay [4] was inactive.
